PubChem BioAssay (Tox21)
Values joined by “and” are separate entries in the source; they are usually repeats but may differ in a detail not shown here. Equal values may be shown once. Records with an inconclusive call do not appear. Entries that show only a call come without a potency. Some structures have more than one record in an assay (separate samples or runs), and their calls can disagree. Active and inactive are the calls of the source. Unless noted, calls come from the whole dose curve; as a rule, active = well fitted curve in the direction sought with a large enough effect in the repeat runs; inconclusive = weak or mixed curves; inactive = no such curve, though single readings can be large; an effect the other way counts as inactive or inconclusive.

Assays:
[1] = qHTS assay for identifying genotoxic compounds that show differential cytotoxicity against isogenic chicken DT40 cell lines with known DNA damage response pathways - Rev3 mutant cell line (AID 743014); note: nearly all actives have a fitted effect of over 55% in size; note: potency is the fitted concentration of half-maximal effect
[2] = qHTS assay to identify small molecule antagonists of the androgen receptor (AR) signaling pathway - cell viability counter screen (AID 743033; note: nearly all actives have a fitted effect of over 45% in size; note: potency is the fitted concentration of half-maximal effect)
[3] = qHTS assay to identify small molecule antagonists of the androgen receptor (AR) signaling pathway using the MDA cell line - cell viability counter screen (AID 743041; note: nearly all actives have a fitted effect of over 45% in size)
Method in brief: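 qHTS viability read-out; MDA-kb2 AR-luc; R1881-stimulated; 16 h exposure at 37C, 0% CO2; CellTiter-Fluor, 30 min; fluorescence intensity.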

[4] = qHTS assay for identifying genotoxic compounds that show differential cytotoxicity against isogenic chicken DT40 cell lines with known DNA damage response pathways - wild type cell line (AID 743012); note: nearly all actives have a fitted effect of over 60% in size; note: potency is the fitted concentration of half-maximal effect
Method in brief: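 300 wt DT40 cells/well; cpd (DMSO) pintool-transferred after ~0.5 h at 37 C/5% CO2; 40 h incubation; CellTiter-Glo added, 30 min RT; luminescence read.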

[5] = qHTS assay for identifying genotoxic compounds that show differential cytotoxicity against isogenic chicken DT40 cell lines with known DNA damage response pathways - Rad54/Ku70 mutant cell line (AID 743015); note: nearly all actives have a fitted effect of over 60% in size; note: potency is the fitted concentration of half-maximal effect
[6] = biological target: Androgen receptor (Homo sapiens) (UniProt P10275); experiment: qHTS assay to identify small molecule antagonists of the androgen receptor (AR) signaling pathway (AID 743035; active = well fitted inhibition curve with a large enough effect in the signal ratio in the repeat runs, not every such curve was filed as active; the % refers to the signal ratio)
Method in brief: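 In this cell-based reporter screen, compounds were tested in concentration series against R1881-activated HEK293 cells expressing beta-lactamase under UAS control; after 16 h at 37C, FRET substrate was added and fluorescence read 2 h later.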

[7] = biological target: Androgen receptor (Homo sapiens) (UniProt P10275); experiment: qHTS assay to identify small molecule agonists of the androgen receptor (AR) signaling pathway (AID 743036; active = well fitted activation curve with a large enough effect in the signal ratio in the repeat runs, with a control signal flat, not every such curve was filed as active; the % refers to the signal ratio)
Method in brief: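 AR-UAS-bla HEK293 cells, plated 4 h before dosing, were treated with compound for 16 h at 37C. beta-Lactamase reporter read after 2 h with LiveBLAzer B/G FRET substrate at room temperature.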

[8] = biological target: Androgen receptor (Homo sapiens) (UniProt P10275); experiment: qHTS assay to identify small molecule agonists of the androgen receptor (AR) signaling pathway using the MDA cell line (AID 743040; note: nearly all actives have a fitted effect of over 20% in size)
Method in brief: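 Agonist activity is measured as luciferase luminescence in human MDA-kb2 cells whose MMTV reporter responds to both AR and GR. Compounds in DMSO incubate 16 h at 37C, 0% CO2, and ONE-Glo is read after 30 min.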

[9] = biological target: Androgen receptor (Homo sapiens) (UniProt P10275); experiment: qHTS assay to identify small molecule antagonists of the androgen receptor (AR) signaling pathway using the MDA cell line (AID 743042; note: nearly all actives have a fitted effect of over 55% in size; note: potency is the fitted concentration of half-maximal effect)
Method in brief: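 MDA-kb2 cells (human breast carcinoma, stably carrying an MMTV-luciferase reporter responsive to AR and GR) were plated at 3,000 cells/well and preincubated 5 hr at 37C, then given compound plus R1881 agonist for 16 h. ONE-Glo luminescence was read.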

[10] = qHTS assay to identify small molecule antagonists of the glucocorticoid receptor (GR) signaling pathway - cell viability counter screen (AID 720693); note: nearly all actives have a fitted effect of over 55% in size

Sequence of Androgen receptor (Homo sapiens) (P10275 whole entry, looked up): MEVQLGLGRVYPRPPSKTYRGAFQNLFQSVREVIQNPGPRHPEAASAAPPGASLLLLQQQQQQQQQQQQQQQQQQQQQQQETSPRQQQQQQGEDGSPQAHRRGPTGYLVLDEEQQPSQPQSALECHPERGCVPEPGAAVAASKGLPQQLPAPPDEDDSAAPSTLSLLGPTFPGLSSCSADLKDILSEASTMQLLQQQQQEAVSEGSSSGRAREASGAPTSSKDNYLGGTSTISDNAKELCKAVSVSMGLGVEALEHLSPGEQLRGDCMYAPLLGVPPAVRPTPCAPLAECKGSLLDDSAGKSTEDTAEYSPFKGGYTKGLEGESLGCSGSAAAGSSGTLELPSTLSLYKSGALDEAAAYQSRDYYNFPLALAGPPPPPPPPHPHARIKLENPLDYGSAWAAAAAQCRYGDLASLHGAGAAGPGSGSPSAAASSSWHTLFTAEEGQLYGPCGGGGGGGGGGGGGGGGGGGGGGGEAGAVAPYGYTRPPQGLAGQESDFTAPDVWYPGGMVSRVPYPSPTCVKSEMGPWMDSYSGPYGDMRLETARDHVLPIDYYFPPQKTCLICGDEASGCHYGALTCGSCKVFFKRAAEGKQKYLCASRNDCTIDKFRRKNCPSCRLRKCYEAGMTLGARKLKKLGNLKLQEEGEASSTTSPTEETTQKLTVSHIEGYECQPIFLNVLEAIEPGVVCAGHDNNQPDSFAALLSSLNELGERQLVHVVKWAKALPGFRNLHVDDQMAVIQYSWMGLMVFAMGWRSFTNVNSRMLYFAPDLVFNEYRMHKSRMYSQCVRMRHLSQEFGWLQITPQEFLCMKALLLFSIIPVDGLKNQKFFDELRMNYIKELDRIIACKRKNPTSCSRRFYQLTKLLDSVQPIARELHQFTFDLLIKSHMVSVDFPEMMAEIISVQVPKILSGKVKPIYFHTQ

SMILES: C1C[C@@H]2[C@H]3CC[C@H](C3)[C@@H]2C1
- Potency [1]: inactive
- Potency [2]: inactive
- Potency [3]: inactive

SMILES: CCC(=O)C1CC(C(C)C)CC=C1C (stereo unspecified)
- Potency [4]: inactive
- Potency [1]: inactive
- Potency [5]: inactive
- Potency [2]: inactive
- Potency [6]: inactive
- outcome [7]: inactive
- outcome [8]: inactive
- Potency [3]: inactive
- Potency [9]: inactive

SMILES: CCCCCCCCCCCCCCN(CCO)CCO
- Potency [4]: 2.43 µM (active)
- Potency [1]: 1.09 µM (active)
- Potency [5]: 2.43 µM (active)
- Potency [2]: 43.6 µM (active)
- Potency [3]: inactive

SMILES: c1cc(N(CC2CO2)CC2CO2)ccc1Cc1ccc(N(CC2CO2)CC2CO2)cc1 (stereo unspecified)
- Potency [4]: 3.44 µM (active)
- Potency [1]: 0.0611 µM (active)
- Potency [5]: 1.93 µM (active)
- Potency [2]: 54.9 µM (active)
- outcome [8]: inactive
- Potency [3]: inactive
- Potency [9]: 27.3 µM (active)

SMILES: CCCCCCCCOc1ccc(C(=O)O)cc1
- Potency [4]: inactive
- Potency [1]: inactive
- Potency [5]: inactive
- Potency [2]: inactive
- Potency [3]: inactive

SMILES: COc1ccccc1NC(=O)c1cc2ccccc2cc1O
- Potency [4]: 43.3 µM (active)
- Potency [1]: 48.6 µM (active)
- Potency [5]: 30.6 µM (active)
- Potency [2]: 13.8 µM (active)
- outcome [7]: inactive
- outcome [8]: inactive
- Potency [3]: inactive

SMILES: CN1CCCN=C1COC(=O)C(O)(c1ccccc1)C1CCCCC1 (stereo unspecified)
- Potency [10]: inactive
- Potency [3]: inactive

SMILES: COC(=O)C1=C(C)NC(C)=C(C(=O)O[C@@H]2CCCN(Cc3ccccc3)C2)[C@@H]1c1cccc([N+](=O)[O-])c1
- Potency [4]: 13.3 µM (active)
- Potency [1]: 21.1 µM (active)
- Potency [5]: 13.3 µM (active)

SMILES: C/C=C/C=C/C=O
- Potency [1]: 54.1 µM (active)
- Potency [2]: inactive
- outcome [8]: inactive
- Potency [3]: inactive
- Potency [9]: inactive

SMILES: CCCCCC[C@@H](O)C/C=C\CCCCCCCC(=O)O
- Potency [4]: inactive and 29.8 µM (active)
- Potency [1]: inactive
- Potency [5]: inactive and 23.7 µM (active) and 48.6 µM (active)
- Potency [2]: inactive
- Potency [3]: inactive

SMILES: O=c1cc(-c2ccccc2)oc2cc(O)cc(O)c12
- Potency [4]: 54.5 µM (active)
- Potency [1]: 48.6 µM (active)
- Potency [5]: 24.3 µM (active)
- Potency [2]: inactive
- outcome [8]: inactive
- Potency [3]: inactive
- Potency [9]: inactive

SMILES: Cc1cc2c(OCC(CNC(C)(C)C)OC(=O)c3ccccc3)cccc2[nH]1 (stereo unspecified)
- Potency [10]: inactive
- Potency [2]: inactive
- Potency [3]: inactive
